Tb PYK inh – blocks Trypanosoma brucei pyruvate kinase | TbPYK enzyme, Kinase-Glo Plus ATP luminescence, 45 min | Potency, µM (titrated, usually from 76.8 µM), actives largely listed as inhibitors | 410,000 compounds, 0.12% hits; note: nearly all actives have a fitted effect of over 50% in size
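Assay buffer: 50 mM TEA pH 7.2, 100 mM KCl, 10 mM MgCl2, 0.05% BSA, 0.01% Tween-20. Pyruvate kinase from T. brucei plus substrate met compound, then ADP (130 uM final). Luminescence was read post 45 min RT.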
FMDV inh – antivirals against foot and mouth disease virus; FMDV antiviral cell-based qHTS; Potency, µM (highest dose often 57.9 µM), hits mostly inhibitors; 410,000 compounds, 1.2% hits; AID 1159524; calls by dose curve; tested in HEK293T cells; note: read-out not given here; nearly all actives have a fitted effect of over 45% in size
Sm TGR inh – blocks Schistosoma mansoni thioredoxin glutathione reductase | Potency, µM (highest dose often 114 µM), usual class: inhibitors | Q962Y6 | purified TGR, DTNB reduction, TNB absorbance 405 nm | 360,000 compounds, 3% hits | AID 485364; note: nearly all actives have a fitted effect of over 60% in size
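Kinetic colorimetric format: TGR-catalysed, NADPH-driven DTNB reduction monitored via TNB absorbance. Enzyme dispensed at 20 nM; compound exposure 15 min at room temperature before reaction start.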
RE007 growth inh – less growth of the S. pombe RE007 Vpr strain; S. pombe RE007 Vpr strain, BacTiter-Glo ATP luminescence, 24 h; Potency, µM (highest dose often 92.2 µM), most hits filed as inhibitors; 360,000 compounds, 0.21% hits; active = well fitted falling curve with a large enough effect; inconclusive = small, poorly fitted or top-dose-only effect; inactive = no such curve, though single readings can be large or run the other way; note: nearly all actives have a fitted effect of over 50% in size
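Fission yeast RE007 carrying one integrated HIV-1 vpr copy, seeded at OD 0.01 in PMG+AL medium with 23 nL pinned compound. Grown 24 h at 30 degrees; viability read by BacTiter-Glo luminescence after 5 min.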
Hits are given with their value; - = inactive; ? = inconclusive; . = not tested or not shown. Shown are actives, neighbours in structure and some others; about 3.7% of the full set was active somewhere. Unless noted, calls come from the whole dose curve; as a rule, active = well fitted curve in the direction sought with a large enough effect; inconclusive = small, poorly fitted or top-dose-only effect, or another doubt; inactive = no such curve, though single readings can be large; an effect the other way counts as inactive or inconclusive.

SMILES	Tb PYK inh	FMDV inh	Sm TGR inh	RE007 growth inh
CN(C)c1ncc2nc(-c3ccccc3)c(=O)n(Cc3ccc(F)cc3)c2n1	.	-	.	.
NCCCn1c(C(=O)c2cc(Cl)c(N)c(Cl)c2)c2ccc([N+](=O)[O-])cc2[n+]1[O-]	-	-	40µM	-
Cc1cccc(/C=C2\CCC(=C3SCCCS3)C2=O)c1	-	-	-	-
CCOC(=O)c1cc(-c2ccccc2)n(CC(=O)N(C)c2ccc(OC)cc2)c1C	-	-	-	.
O=C(O)[C@H]1Cc2ccccc2CN1S(=O)(=O)c1ccc(F)cc1	-	-	-	-
COC(=O)c1cc(NC(=S)NC(=O)c2ccccc2)ccc1N1CCOCC1	-	-	25.1µM	-
c1coc(Cn2nnnc2CN2CCN(C3CCCC3)CC2)c1	-	-	32µM	-
COc1ccc(-c2c3c(=O)n(C)c(=O)n(C)c3cn2Cc2ccccn2)cc1	-	-	28µM	-
COc1ccc(CC(=O)OCC(=O)NCc2ccco2)cc1OC	-	-	39.8µM	-
Cc1nc(N2CCOCC2)[nH]c(=O)c1C(O)C(Cl)(Cl)Cl (stereo not drawn)	-	-	44.7µM	-
CCN1C(=O)[C@@H]2[C@@H](c3ccc(-c4ccc(Cl)c(Cl)c4)c(OC)c3)N3CCC[C@@]3(C(=O)OC)[C@@H]2C1=O	-	-	35µM	-
O=C(/C=C/c1ccco1)c1ccc(O)cc1	.	.	3.5µM	.
O=C(CSc1nc2ccccc2[nH]1)Nc1nc(-c2ccc(Br)cc2)cs1	-	22µM	-	-
CC(C)(C)NC(=O)C(c1ccncc1)N(Cc1cccs1)C(=O)Cn1nnc(-c2cccs2)n1 (stereo not drawn)	-	.	50µM	-
CN1CCN/C1=C(/C(Cl)=C(Cl)Cl)[N+](=O)[O-]	-	-	1.12µM	-
COc1ccc(N2C(=O)CC(N3CCC(O)(c4ccc(Cl)cc4)CC3)C2=O)cc1 (stereo not drawn)	-	-	50µM	?
CC(=O)Nc1ccc(Nc2nc(C)c([N+](=O)[O-])c(Nc3ccccc3)n2)cc1	-	?	-	-
CCCc1ccc(C(=O)O/N=C(\N)c2ccccn2)cc1	?	14.1µM	-	?
CCCOc1cc(CC(=O)NCc2ccco2)ccc1OC	-	-	-	-
CCCc1nc2sc3c(=O)[nH]cnc3c2c2c1CCCC2	.	.	-	.
COc1ccccc1-c1ccnc(-n2ncc(C(=O)N(C)C(C)c3nc(C)cs3)c2C2CC2)n1 (stereo not drawn)	.	-	.	.
C=C1C(=O)O[C@@H]2C[C@@H](C)[C@H]3C=CC(=O)[C@]3(O)C[C@@H]12	-	?	35µM	-
Cc1oc(-c2ccc(Cl)cc2)nc1CS(=O)CC(=O)NCc1ccccc1 (stereo not drawn)	-	-	-	-
COCCNC(=O)CS(=O)Cc1nc(-c2ccc(Cl)cc2)oc1C (stereo not drawn)	-	-	?	-
COCCN(CCOC)Cc1c(O)ccc2c1O/C(=C\c1ccc(C)o1)C2=O	-	-	1.8µM	-
SMILES	Tb PYK inh	FMDV inh	Sm TGR inh	RE007 growth inh
C=C1C(=O)[C@]23C[C@H]1CCC2[C@]1(C)CCC[C@@](C)(C(=O)O)C1C[C@@H]3O (stereo partly drawn)	-	25µM	.	?
COc1ccc(/C=C2\SC(=O)N(CCNC(=O)Cc3coc4cc(C)ccc34)C2=O)cc1OC	-	40µM	-	-
CC(C)CSc1nnc(CNC(=O)c2ccccn2)n1C	.	-	.	.
COc1ccc(OC)c(NC(=O)c2c(NCc3ccc(N(C)C)cc3)sc3c2CCCC3)c1	-	-	22µM	.
COc1ccc(/C=C/C(=O)c2cc(F)ccc2OC(=O)c2ccc(OC)c(OC)c2)cc1OC	-	?	-	-
O=C(Nc1ccc2nsnc2c1)N1CCCCCC1	-	-	-	-
O=C(NC(=S)Nc1ccc(N2CCOCC2)cc1)c1ccc(Cl)cc1	-	?	-	-
CNC(=O)COC(=O)c1cc(-c2ccco2)nc2ccccc12	-	-	2.8µM	-
Cc1ccc2c(c1)c(C1=c3ccccc3=NC1=O)c(O)n2C	-	?	-	-
c1ccc(C(O[C@H]2CCCN(CCc3ccc4c(c3)OCO4)C2)c2ccccc2)cc1	.	-	.	.
Cc1ccc(NC(=O)Cn2c(=O)n(CC(=O)NCCc3ccccc3)c(=O)c3ccccc32)cc1	-	-	?	.
O=C(COC(=O)c1ccc(NS(=O)(=O)c2cccs2)cc1)NCc1ccco1	-	-	11.2µM	-
